Drawing on PubChem BioAssay (Tox21), this text covers Potency and outcome for eight compounds.

Experiment [1] can be described thus: qHTS assay to identify small molecule agonists of the RXR signaling pathway - cell viability counter screen (AID 1159529).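 Also: HEK 293T cells carrying an RXR-alpha UAS beta-lactamase reporter; series mostly up to about 77 µM; nearly all actives have a fitted effect of over 50% in size.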 The method in brief: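 In this parallel viability measure, GeneBLAzer RXR-alpha HEK 293T cells (2% charcoal-stripped FBS) were given a 5 hr preincubation, treated with compounds 16 hr at 37 C, and read by CellTiter-Glo luminescence.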
In general terms: Quantitative high-throughput screening tests each substance at several concentrations.

Experiment [2] can be described thus: qHTS assay to identify small molecule antagonists of the retinoid acid receptor (RAR) signaling pathway - cell viability counter screen (AID 1159551). Also: nearly all actives have a fitted effect of over 35% in size. The method in brief: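 Cytotoxicity counter screen: ATP content quantified by CellTiter-Glo luminescence in C3RL4 cells treated 6 hr at 37 C with compound and retinol (1 uM final). Cells plated at 1,000/well and cultured overnight before dosing.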

Experiment [3] can be described thus: qHTS assay to identify small molecule antagonists of the retinoic acid receptor (RAR) signaling pathway (AID 1159552; also: nearly all actives have a fitted effect of over 50% in size). The method in brief:
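C3RL4 RARE-luc cells, overnight plating; retinol 1 uM final added right after compound; 6 hr 37 C; luciferase read at 30 min RT.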

The nature of experiment [4]: qHTS assay to identify small molecule agonists of the retinoic acid receptor (RAR) signaling pathway (AID 1159553). The method in brief: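 Luminescence was measured 30 min after luciferase reagent addition at room temperature. Before that, C3RL4 reporter cells (1,000 per well, plated overnight) were treated with compound for 6 hr at 37 C and 5% CO2.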
Experiment [5] in a line: qHTS assay to identify small molecule antagonists of the estrogen related receptor (ERR) signaling pathway - cell viability counter screen (AID 1224818). Also: series mostly up to about 46 µM. The method in brief: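 Cytotoxicity counter screen: fluorescence from CellTiter-Fluor, added after 17.5 h compound exposure at 37 C and read 30 min later. ERR cell line seeded at 2,000 cells/well, preincubated 6 h before dosing.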

Experiment [6] can be described thus: qHTS assay to identify small molecule antagonists of the estrogen related receptor signaling pathway with the pleiotropic PPARgamma coactivator (PGC) cell viability counter screen (AID 1224822; also: series mostly up to about 46 µM). The method in brief: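 Viability counter-screen read by fluorescence intensity after 30 min with CellTiter-Fluor at 37 C; PGC/ERR reporter cells were exposed to compounds for 17.5 h at 37 C following a 6 h preincubation.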

Experiment [7] in a line: qHTS assay to identify small molecule antagonists of the estrogen related receptor (ERR) signaling pathway from Tox21 library - cell viability counter screen (AID 1224834). Also: nearly all actives have a fitted effect of over 30% in size. The essentials: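 CellTiter-Fluor fluorescence, read after 30 min at 37 C, measures viability of ERR cells. Cells plated at 2,000/well and incubated 6 h before pin-tool compound addition, then exposed 17.5 hours at 37 C.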

Experiment [8] concerns the target Luciferin 4-monooxygenase (Photinus pyralis) (UniProt P08659). Description: qHTS assay to identify small molecule inhibitors of firefly luciferase (AID 1224835). Also: nearly all actives have a fitted effect of over 25% in size. Also: potency is read from the fitted curve at half-maximal effect. The essentials: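 Biochemical qHTS: compounds run as interplate titrations against purified firefly enzyme, with D-luciferin and ATP each at its KM concentration. Light output recorded by CCD imaging.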

The nature of experiment [9]: qHTS assay to identify small molecule agonists of the constitutive androstane receptor (CAR) signaling pathway - cell viability counter screen (AID 1224836). Also: series mostly up to about 92 µM; nearly all actives have a fitted effect of over 45% in size. The method in brief: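 Using CellTiter-Fluor, viability of HepG2 cells harbouring hCAR and CYP2B6-2.2kb was measured following 23 h incubation with a 15-concentration compound series plus PK11195 (0.75 uM final).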

Experiment [10] can be described thus: qHTS assay to identify small molecule antagonists of the constitutive androstane receptor (CAR) signaling pathway - cell viability counter screen (AID 1224837). Also: series mostly up to about 92 µM; nearly all actives have a fitted effect of over 45% in size. The essentials: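 Cytotoxicity counter-screen: CellTiter-Fluor fluorescence after 23 h compound exposure (15-point qHTS) in double-stable HepG2-CYP2B6-hCAR cells, with 50 nM CITCO added.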
Experiment [11] concerns the target Nuclear receptor subfamily 1 group I member 3 (Homo sapiens) (UniProt Q14994). Description: qHTS assay to identify small molecule antagonists of the constitutive androstane receptor (CAR) signaling pathway (AID 1224838).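 Also: HepG2 cells stably expressing hCAR with CYP2B6 luciferase reporter stimulated by CITCO; nearly all actives have a fitted effect of over 40% in size.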 The method in brief: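 Antagonism measured as luciferase signal (ONE-Glo, 30 min, room temperature) in CAR-stimulated cells: HepG2-CYP2B6-hCAR double-stable line exposed 24 hr at 37 C to compound in a 15-point series plus 50 nM CITCO.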

Experiment [12] shares this target. Description: qHTS assay to identify small molecule agonists of the constitutive androstane receptor (CAR) signaling pathway (AID 1224839). Also: nearly all actives have a fitted effect of over 15% in size. Also: potency is read from the fitted curve at half-maximal effect. The essentials: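 Double-stable HepG2 cells (hCAR, CYP2B6-2.2kb) seeded 4 h before compound addition. Exposure 24 h with 0.75 uM PK11195 final. Luciferase detected by ONE-Glo.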
Experiment [13] can be described thus: qHTS assay to identify small molecule antagonists of the estrogen related receptor signaling pathway with the pleiotropic PPARgamma coactivator (PGC) from Tox21 10K library - cell viability counter screen (AID 1224840; active = well fitted cell-killing curve with a large enough effect in the repeat runs, not every such curve was filed as active; also: nearly all actives have a fitted effect of over 40% in size). The method in brief:
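Counter-screen for cytotoxicity: after 17.5 h compound exposure at 37 C, CellTiter-Fluor reagent added to PGC/ERR cells for 30 min and fluorescence read. Cells were seeded at 2,000 per well 6 h before dosing.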

The target in experiment [14] is Retinoic acid receptor RXR-alpha (Homo sapiens) (UniProt P19793). Description: qHTS assay to identify small molecule agonists of the RXR signaling pathway (AID 1159527; calls by dose curve; also: nearly all actives have a fitted effect of over 35% in size). The essentials: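 16 hr incubation of compound-treated RXR-alpha-UAS-bla HEK 293T cells (2% charcoal-stripped FBS, 37 C) preceded a 2 hr room-temperature LiveBLAzer FRET substrate step and blue/green fluorescence measurement.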
Chain of Retinoic acid receptor RXR-alpha (Homo sapiens) (P19793 whole entry, looked up): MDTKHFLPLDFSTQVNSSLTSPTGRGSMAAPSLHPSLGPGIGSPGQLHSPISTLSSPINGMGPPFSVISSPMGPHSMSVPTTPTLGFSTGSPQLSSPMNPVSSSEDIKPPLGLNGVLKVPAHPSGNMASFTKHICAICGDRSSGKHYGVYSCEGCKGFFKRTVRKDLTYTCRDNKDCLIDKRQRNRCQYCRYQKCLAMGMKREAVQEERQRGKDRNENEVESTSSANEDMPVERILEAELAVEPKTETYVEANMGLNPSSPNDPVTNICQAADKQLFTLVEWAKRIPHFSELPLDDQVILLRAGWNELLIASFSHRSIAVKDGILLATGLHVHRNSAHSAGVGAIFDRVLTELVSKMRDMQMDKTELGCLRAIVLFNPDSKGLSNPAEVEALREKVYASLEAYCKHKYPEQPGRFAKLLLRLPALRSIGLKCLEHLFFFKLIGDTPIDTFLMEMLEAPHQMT

Experiment [15] in a line: qHTS assay to identify small molecule antagonists of the estrogen related receptor signaling pathway with the pleiotropic PPARgamma coactivator (PGC) from Tox21 10K library (AID 1224841; call rule not given here; also: actives are mostly falling curves and most rising ones were filed inactive; nearly all actives have a fitted effect of over 50% in size; also: potency is read from the fitted curve at half-maximal effect). The method in brief:
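Luminescence (One-Glo, 30 min at room temperature) after 18 h compound treatment at 37 C of PGC/ERR reporter cells plated at 2,000 cells/well and settled 6 h beforehand.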

The nature of experiment [16]: qHTS assay to identify small molecule agonists of the estrogen related receptor signaling pathway with the pleiotropic PPARgamma coactivator (PGC) from Tox21 10K library (AID 1224842). Also: nearly all actives have a fitted effect of over 15% in size. The essentials: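 PGC/ERR reporter cell line, 2,000 cells per well, incubated 6 h at 37 C before 23 nL compound in DMSO was added. After 18 h at 37 C, One-Glo luminescence read following 30 min at room temperature.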

A short description of experiment [17]: qHTS assay to identify small molecule antagonists of the estrogen related receptor (ERR) signaling pathway (AID 1224819;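 also: luminescence from an ERR-driven luciferase reporter measured with One-Glo reagent; series mostly up to about 46 µM; nearly all actives have a fitted effect of over 50% in size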). The method in brief:
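LOPAC library screened for antagonism as reduced One-Glo luminescence in ERR reporter cells (2,000/well). Compounds were added after 6 h pre-incubation and left 18 h at 37C; reading followed a 30 min room-temperature reagent step.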

Experiment [18] in a line: qHTS assay to identify small molecule agonists of the estrogen related receptor (ERR) signaling pathway (AID 1224820). The method in brief: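 Luminescence readout (One-Glo, 30 min RT) from NTP-supplied ERR cell line exposed to compounds for 18 h at 37 C. Cells seeded 2,000 per well and pre-incubated 6 h before pin-tool compound transfer.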
Experiment [19] deals with estrogen-related receptor alpha (ERRalpha) with PGC-1alpha coactivator, human. Description: qHTS assay to identify small molecule antagonists of the estrogen related receptor signaling pathway with the pleiotropic PPARgamma coactivator (PGC) (AID 1224821; calls by dose curve). The essentials: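 PGC/ERR reporter cells; 6 h pre-incubation 37 C/5% CO2; pin-tool compound in DMSO, 18 h 37 C; One-Glo added, 30 min RT; luminescence read. qHTS antagonist mode.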

Experiment [20] in a line: qHTS assay to identify small molecule agonists of the estrogen related receptor signaling pathway with the pleiotropic PPARgamma coactivator (PGC) (AID 1224823). The method in brief: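 Luminescence readout (One-Glo, 30 min RT) from PGC/ERR cell line treated 18 h at 37 C with pin-tool-delivered DMSO compound solutions; cells plated 6 h before dosing. Quantitative HTS format.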

Where “and” joins values, the source holds several entries; their conditions need not be identical. Equal values may be shown once. Results filed as inconclusive are left out. Calls of active or inactive are those of the source. Unless noted, calls follow the shape of the dose curve; as a rule, active = well fitted curve in the direction sought with a large enough effect in the repeat runs; inconclusive = weak or mixed curves; inactive = no such curve, though single readings can be large; an effect the other way counts as inactive or inconclusive.

Chain of Nuclear receptor subfamily 1 group I member 3 (Homo sapiens) (Q14994 whole entry, looked up): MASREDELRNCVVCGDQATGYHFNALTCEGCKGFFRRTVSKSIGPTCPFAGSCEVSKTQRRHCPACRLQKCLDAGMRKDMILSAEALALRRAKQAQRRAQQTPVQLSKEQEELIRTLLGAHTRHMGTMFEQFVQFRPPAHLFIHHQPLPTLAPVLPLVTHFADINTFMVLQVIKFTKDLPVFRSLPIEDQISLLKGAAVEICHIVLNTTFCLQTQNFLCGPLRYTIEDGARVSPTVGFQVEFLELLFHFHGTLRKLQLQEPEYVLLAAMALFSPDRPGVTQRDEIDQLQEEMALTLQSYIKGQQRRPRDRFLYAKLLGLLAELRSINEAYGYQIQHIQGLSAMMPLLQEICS
Chain of Luciferin 4-monooxygenase (Photinus pyralis) (P08659 whole entry, looked up): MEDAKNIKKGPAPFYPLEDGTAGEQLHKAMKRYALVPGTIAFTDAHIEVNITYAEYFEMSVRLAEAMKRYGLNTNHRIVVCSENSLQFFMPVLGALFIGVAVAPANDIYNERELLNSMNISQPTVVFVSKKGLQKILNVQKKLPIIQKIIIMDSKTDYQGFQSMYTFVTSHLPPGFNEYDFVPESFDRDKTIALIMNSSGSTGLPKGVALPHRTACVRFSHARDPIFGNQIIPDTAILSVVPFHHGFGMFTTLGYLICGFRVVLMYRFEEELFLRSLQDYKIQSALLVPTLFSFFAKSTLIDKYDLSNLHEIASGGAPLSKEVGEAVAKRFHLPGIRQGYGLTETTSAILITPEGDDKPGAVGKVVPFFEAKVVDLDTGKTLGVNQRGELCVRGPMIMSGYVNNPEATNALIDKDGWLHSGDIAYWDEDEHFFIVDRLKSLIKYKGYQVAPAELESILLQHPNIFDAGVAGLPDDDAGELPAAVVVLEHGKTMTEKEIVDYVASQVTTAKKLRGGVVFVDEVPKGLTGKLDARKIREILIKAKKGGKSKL

In the case of `Oc1ccc(C2CNCCc3c2cc(O)c(O)c3Cl)cc1` (stereo not given), the Potency result in [1], in experiment [3], in [4], in experiment [7], in [8] and in [9] was “inactive” throughout. The Potency result in [10], in [11], in experiment [12] and in experiment [13] was “inactive” each time. Besides, the compound was called inactive in [2], in [5] and in [6].

`CC/C=C\CC/C=C/CO`: the Potency entry in experiment [14], in experiment [1], in experiment [3], in experiment [4], in [7] and in experiment [9] was “inactive” in each case. In addition, the Potency entry in experiment [10], in experiment [11], in experiment [12], in [13] and in [15] was “inactive” each time. Moreover, the result in experiment [2] and in experiment [16] was inactive.

As for `CO[Si](CCCOCC1CO1)(OC)OC` (stereo not given), the Potency result in experiment [1], in [3], in experiment [4], in experiment [7], in experiment [8] and in [9] was “inactive” in each case. For the same compound, the Potency entry in experiment [10], in experiment [11], in [12] and in experiment [13] was “inactive” throughout. Besides, the result in experiment [2] was inactive.

Consider `C1CN(CCOCCN2CCOCC2)CCO1`, for which the Potency entry in experiment [14], in [1], in experiment [3], in [4], in [7] and in experiment [9] was “inactive” each time. In addition, the Potency entry in experiment [10], in experiment [11], in [12], in [13] and in experiment [15] was “inactive” in each case. For the same compound, the compound was called inactive in experiment [2] and in experiment [16].

`Cc1cccc(C)c1NC(=O)C(C)N` (stereo not given): the Potency result in experiment [1], in experiment [3], in experiment [4], in experiment [7], in experiment [8] and in [9] was “inactive” each time. In addition, the Potency entry in experiment [10], in experiment [11], in [12], in experiment [13] and in experiment [15] was “inactive” throughout. The compound was called inactive in [2], in [5], in [17], in experiment [18], in [19] and in experiment [6]. In experiment [20], the result was inactive.

With `CC(C)(c1ccc(O)cc1)c1ccc(O)cc1`, the Potency result in experiment [1], in [3], in [4], in experiment [9], in experiment [10] and in experiment [11] was “inactive” each time. The call in experiment [2], in experiment [5], in experiment [17], in [18], in [19] and in [6] was inactive. Also, the outcome in experiment [20] and in experiment [16] was inactive. Besides, the Potency is 39.5 µM (active) and 36.2 µM (active) in experiment [8]; 30.3 µM (active) and 11.1 µM (active) in [12]; 60.4 µM (active) and 60.4 µM [inhibitor] (active) in experiment [15].

Regarding `CN1CCCC1`, the Potency entry in [14], in experiment [1], in experiment [3], in experiment [4], in experiment [7] and in experiment [9] was “inactive” each time. The Potency result in [10], in experiment [11], in experiment [12], in experiment [13] and in experiment [15] was “inactive” each time. The compound was called inactive in experiment [2].

Regarding `COCCc1ccc(OCC(O)CNC(C)C)cc1` (stereo not given), the Potency result in experiment [14], in [1], in experiment [4], in experiment [7], in [8] and in [9] was “inactive” each time. Also, the Potency result in experiment [10], in experiment [11], in [12], in experiment [13] and in [15] was “inactive” each time. In addition, the outcome in experiment [2], in experiment [5], in experiment [17], in [18], in experiment [19] and in experiment [6] was inactive. Moreover, the compound was classed as inactive in experiment [20].
